Among all 69,000 compounds or so, about 950 (1.4%) showed an effect of 50% or more. The list comes from a sample in which strong results are over-represented; it also holds similar structures and randomly drawn compounds.
What follows are molecules tested on Mycobacterium tuberculosis (assay: Cornell M. t heat shock assay; also: in the data most compounds retested in dose-response had high values).
Assay type: functional, organism-based
Parameters: dose or concentration left out as unconfirmed

Compound | Percent Effect [%]
Cc1csc(NCC(=O)c2c[nH]c3ccccc23)n1.I | 13.99
COc1c(CNC2CCSc3ccc(F)cc32)c(C)nn1C.Cl (stereo not drawn) | 15.14
O=C1CCNc2ncc(-c3ccc(Cl)cc3)cc2CN1C1CC1 | 53.07
Cl.O=C(O)CN1CCC(C(F)(F)F)CC1 | 11.41
COCCN(C/C=C/c1ccccc1)Cc1ncc[nH]1 | 14.48
c1cc(-c2nc(CN3CCc4c(ncn4C4CC4)C3)cs2)cs1 | 24.33
COCCCNC(=O)c1cc(-c2cnc(N(C)C)nc2)cn1CC1CC1.O=C(O)C(F)(F)F | 0.3583
Cl.Fc1ccc(Cc2cnc(C3CCCN3)cn2)cc1 (stereo not drawn) | -27.64
Cc1ccc(CNC(c2ccc(F)cc2)c2nccn2C)o1 (stereo not drawn) | 74.11
CS(=O)(=O)N[C@H]1CN(C(=O)c2cscn2)[C@@H]2CCCO[C@H]12 | -7.446
Cc1ccsc1C(=O)N1CC2CC1(C(=O)NCC1CC1)C2 | -11.04
CSc1ccc(C(=O)N2CC(=O)N(CC3CC3)CC(O)C2)cc1 (stereo not drawn) | 13.44
CC(NC(=O)OC(C)(C)C)c1nnc(S(=O)(=O)Cc2ccc(Cl)cc2)o1 (stereo not drawn) | 103.1
CCCC1CCCN(Cc2csc(-c3ncccn3)n2)CC1 (stereo not drawn) | 31.96
CC(C)CNC(=O)N1CC[C@@H]2CN(Cc3cccnc3)S(=O)(=O)[C@@H]2CC1.O=C(O)C(F)(F)F | 36.35
C/N=C1/c2cc3cc(OC)ccc3n2CCN1Cc1ccccc1.Cl | -17.35
Cc1nc(-n2nc(-c3cccs3)cc2N)[nH]c(=O)c1C | 103.7
CN(C)CC1CSCCCN1C(=O)c1ccsc1 (stereo not drawn) | -29.65
CN1[C@H]2CC[C@@H]1CN(c1nc(-c3ccncc3)nc3c1cnn3C)CC2 | -0.0303
CN1CC(=O)N(c2cnn(C)c2)CC12CCN(Cc1cccnc1)C2.O=C(O)C(F)(F)F.O=C(O)C(F)(F)F.O=C(O)C(F)(F)F (stereo not drawn) | -54.01
CCN(CC)C(=O)c1ccc(-c2ccsc2)nc1C | 85.72
CCCOc1ccc(CNc2cncc(-n3cccn3)n2)cc1 | 63.69
Cc1noc([C@H]2C[C@@H]3CCN(c4nnc(C)s4)C[C@H]3O2)n1.O=C(O)C(F)(F)F | 1.861
CCc1c(C)nc(-n2nc(C3CC3)cc2NC(C)=O)[nH]c1=O | -4.817

Compound | Percent Effect [%]
CCc1ncc(C(=O)N2CCCN(C3CCCC3)CC2)cn1 | -5.155
CC(=O)Nc1ccc(CN2C[C@H]3CC[C@@H]2CN(c2ncccn2)C3)cc1 | 8.779
COc1ccc(CN2C[C@@H](N(C)Cc3ccco3)[C@H]3OCCC[C@H]32)cc1.O=C(O)C(F)(F)F.O=C(O)C(F)(F)F | 2.974
CCN(CC(=O)NC(C)C)C(=O)c1ccc(-c2ccsc2)nc1C | -31.64
CNC(=O)[C@H]1C[C@@H]2CN(Cc3csc(C)n3)C[C@@H]2N1S(C)(=O)=O.O=C(O)C(F)(F)F | 2.273
CCn1ccnc1CNCC(c1ccc(C)s1)N1CCOCC1 (stereo not drawn) | -18.67
CCc1[nH]c2c(CNc3cncc(C(=O)N(C)C)n3)cc(C)cc2c1C | -0.9488
CCOCc1cnc2n1CCN(C(=O)c1ccccc1)C2C (stereo not drawn) | 53.26
Cc1nccn1CCCn1cncc1-c1ccc2c(c1)CC(C)N2C.Cl (stereo not drawn) | 48.58
O=C1CSc2ccccc2N1CC(=O)N1CCCCC1c1nccs1 (stereo not drawn) | 95.25
CCC(=O)Nc1ccc2c(c1)C1(CCOCC1)CN2CCF.O=C(O)C(F)(F)F | 28.61
O=C(O)C(F)(F)F.c1nc2c(c(C3CC3)n1)CCN(CC1CCOC1)CC2 (stereo not drawn) | 4.72
COc1ccc2nnc(C(=O)NC3CCCC3)nc2c1 | 57.83
O=C(C1CCCO1)N1CCc2ncnc(NC3CCC3)c2CC1.O=C(O)C(F)(F)F (stereo not drawn) | -8.605
COCCN1CCN(CCS(C)(=O)=O)CC1C (stereo not drawn) | -13.47
CC(CNCc1ccc(Br)cc1)Oc1ccccn1.Cl (stereo not drawn) | -4.228
CCn1cc(N2Cc3nc(N(C)C)ncc3C2=O)cn1 | 8.315
Cl.Cl.O=C(NCc1cncc2c1CCN(Cc1cccs1)C2)C1CC1 | 3.264
Cn1cnc(S(=O)(=O)N2CC3(CCN(Cc4ccncc4)C3)C2)c1.O=C(O)C(F)(F)F.O=C(O)C(F)(F)F.O=C(O)C(F)(F)F | 36.02
COc1ccc(-c2nc(CN3CCc4c(ncn4C)C3)cs2)cc1 | 174
CN(C)C(=O)N1CCN(Cc2cnn(C)c2)CC2(CNC(=O)C2)C1.O=C(O)C(F)(F)F (stereo not drawn) | 0.6854
COCC1CN(Cc2ccc3c(c2)OCO3)Cc2ncn(C)c21.O=C(O)C(F)(F)F.O=C(O)C(F)(F)F (stereo not drawn) | -21.56
Cc1cnccc1CNCc1ccc(OC23CCCN(CC2)C3)cc1 (stereo not drawn) | -9.053
Cl.O=S(=O)(c1ccc(Cl)cc1)N1CCc2nc(C3CCNCC3)ncc2C1 | 15.18

Compound | Percent Effect [%]
c1ccc(CN2CCN(c3ccc4nncn4n3)CC2)nc1 | 6.511
CCC[C@]12CN3C[C@](C)(CN(C1)C3c1[nH]c(=O)[nH]c(=O)c1C)C2=O (stereo partly drawn) | -3.215
O=C(O)C(F)(F)F.O=C(O)C(F)(F)F.O=C(O)C(F)(F)F.c1cnc(NC[C@H]2OC[C@@H]3CCN(Cc4nccs4)C[C@@H]32)nc1 | -22.37
O=C(NC1CC1)c1cnc(-c2noc3cc(N4CCCCC4)ccc23)s1 | -8.735
CC1CCC(N2Cc3nc(N)ncc3C2=O)CC1 (stereo not drawn) | 7.341
Cn1cc(C2CC(=O)NC23CCN(Cc2cccc(F)c2)CC3)cn1.O=C(O)C(F)(F)F (stereo not drawn) | -23.11
CNc1cc(C)nc(-c2cc(NC3CCNCC3)nc3[nH]ccc23)n1 | -20.27
O=C(O)C(F)(F)F.O=C(O)C(F)(F)F.O=c1ccc2c(n1Cc1cccnc1)CCN(Cc1ccoc1)CC2 | -14.95
OC1(c2ccccc2F)CCN(Cc2ccccc2N2CCCC2)CC1 | -5.486
CCCn1ncc(-c2ccnc(NC3CCCc4ccccc43)n2)c1C (stereo not drawn) | 27.79
COc1ccc(CN(C)c2ccc(-c3nccn3C)nn2)cc1OC | 6.196
CC[C@@H]1N(Cc2ccc(C)s2)CCC[C@]12CCC(=O)N2C.O=C(O)C(F)(F)F | 1.978
CCn1ccnc1CN1CCN(CCC(=O)NC2CCCCC2)CC1 | 24.85
CCOCc1ccc(CNc2cncc(-n3cccn3)n2)cc1 | -0.9926
CN(C)C(=O)CO[C@@H]1CC[C@H]2[C@H]1OCCN2c1ncc(F)cn1.O=C(O)C(F)(F)F | 7.03
NC(=O)N1CC[C@H]2CO[C@H](CNC(=O)c3ccnnc3)[C@H]2C1 | -0.7451
Cc1cc(NC(C)c2csc(C)n2)n2nc(C)c(C)c2n1 (stereo not drawn) | 26.88
O=C(CSc1nnc(N2CCNCC2)s1)Nc1ccccc1.O=C(O)C(F)(F)F | -1.012
CC(N)Cc1ccccc1Sc1ccc(O)cc1.CC(N)Cc1ccccc1Sc1ccc(O)cc1.O=C(O)C(=O)O (stereo not drawn) | 54.17
Cc1nc2ccccc2nc1CN(C)CC1CCCN1c1cccnn1 (stereo not drawn) | 18.99
CC(C)Nc1nc(N2CCCC2)nc2c1CN(c1ncc(F)cn1)CC2 | 18.45
CC(=O)N1CCN(Cc2ccncc2)CC2(CC(=O)N(C)C2)C1.O=C(O)C(F)(F)F.O=C(O)C(F)(F)F (stereo not drawn) | -4.515
CCCc1cc(=O)[nH]c(-n2nc(-c3cccs3)cc2N)n1 | 106.1
CC(=O)c1ccc(NC(=O)NCc2cccc(N(C)C)n2)cc1C | 63.04

Compound | Percent Effect [%]
COCCN1CCc2c(cnc(-c3ccccc3)c2C(=O)O)C1.O=C(O)C(F)(F)F | -9.252
Cc1ccc(C(C)NC(=O)Cc2c(C)nc3cc(=O)[nH]n3c2C)s1 (stereo not drawn) | 66.66
Cc1cnc(CN(C)C2CCN(CC(=O)Nc3nncs3)C2)o1.O=C(O)C(F)(F)F (stereo not drawn) | -4.89
CNC(=O)CN1CCCC12CCN(C(=O)c1ccc(F)cc1)CC2.O=C(O)C(F)(F)F | -33.92
OC1(CN2CCCC2)CCCN(Cc2c[nH]c(CC3CCCC3)n2)C1 (stereo not drawn) | 109.3
CCOCC1c2c(ncn2C)CCN1C(=O)c1cnc(C)cn1.O=C(O)C(F)(F)F (stereo not drawn) | 18.53
Cc1nc(C2CCCN2Cc2cc(Cl)c3c(c2)OCCO3)no1 (stereo not drawn) | 57.05
Cc1cnn(CC2CN(Cc3nc4ccccc4s3)CCO2)c1 (stereo not drawn) | -2.009
Cc1ccc(CCNc2ncnc3sc4c(c23)CCNC4)o1 | 98.95
C[C@]1(O)CN(Cc2ncc[nH]2)CC[C@@H]1Oc1cccc(F)c1 | -7.197
Cc1ccc(C)c(-n2cc(CN3CC[C@@H](O)C3)c(-c3ccccc3)n2)c1 | 85.17
Cc1cccc(CN2CCc3nnc(CO)n3CC2)n1.O=C(O)C(F)(F)F | -11.61
O=C(C1CCC1)N1C[C@@H]2CCN(c3cccnc3)C[C@@H]2C1.O=C(O)C(F)(F)F | -23.64
O=S(=O)(NCCNc1ccc(-n2cccn2)nn1)c1ccccc1 | 101.1
C1CC(CO[C@@H]2CC[C@H]3[C@H]2OCCN3CC2CC2)CCO1.O=C(O)C(F)(F)F | -24.78
O=C(Cc1ccsc1)N1C[C@@H]2CN(Cc3ccoc3)CCO[C@@H]2C1.O=C(O)C(F)(F)F | -1.836
Cc1cnn(CC2CN(Cc3nc(-c4ccoc4)no3)CCO2)c1 (stereo not drawn) | 8.998
O=C(O)C(F)(F)F.O=C([C@H]1C[C@H]2OCC[C@H]2N(CCc2ccccc2)C1)N1CCCO1 | -5.073
COC(=O)CCC(=O)N1CCCC2(CCCN2Cc2cccc(F)c2)C1.O=C(O)C(F)(F)F (stereo not drawn) | 3.912
CCC(C)[C@H](N)c1nnc(SCC(=O)Nc2ccc(Br)cc2)o1.Cl (stereo partly drawn) | -9.343
CN1Cc2ccccc2N(CC(O)C(F)(F)F)CCC1=O (stereo not drawn) | 42.32
